Unmarked numbers belong to inactive results. No rule for the calls is given here.

The assay deals with L-lactate dehydrogenase (Plasmodium falciparum (isolate CDC / Honduras)) (UniProt Q27743). In words: PfLDH activity inhibition – cell lysate, 3D7 strain, counter-screen for P. falciparum growth inhibition project (AID 2304).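 Also: 0% = vehicle and 100% = reference inhibitor.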 The settings on record: P. falciparum 3D7 crude extract, LDH APAD/NBT absorbance; at 2 µM; active compounds read high.
Sequence of L-lactate dehydrogenase (Plasmodium falciparum (isolate CDC / Honduras)) (Q27743 whole entry, looked up): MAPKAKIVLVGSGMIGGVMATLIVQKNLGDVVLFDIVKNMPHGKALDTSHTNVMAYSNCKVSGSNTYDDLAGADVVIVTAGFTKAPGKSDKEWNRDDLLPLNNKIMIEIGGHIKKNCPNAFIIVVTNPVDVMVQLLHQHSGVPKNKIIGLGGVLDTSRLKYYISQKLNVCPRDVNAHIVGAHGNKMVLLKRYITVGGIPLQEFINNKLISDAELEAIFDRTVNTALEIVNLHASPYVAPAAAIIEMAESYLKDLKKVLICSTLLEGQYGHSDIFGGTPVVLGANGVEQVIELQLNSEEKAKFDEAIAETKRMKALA
In the case of `CC(C)CCN=C(N)c1ccc(OCCCCCOc2ccc(C(N)=NCCC(C)C)cc2)cc1`, the inhibition – broadly, the relative decrease from the control value, in per cent – is 5%.
As for `COc1ccc2nccc([C@@H](O)CN3CCC(NCc4cn5cc(F)ccc5n4)CC3)c2c1`, the inhibition is -5%.
For `CS(=O)(=O)c1ccc(CCNCc2ccc(-c3ccc(CN(C(=O)C4CC(=O)c5ccccc54)C4CCN(Cc5ccccc5)CC4)cc3)nc2)cc1` (stereo not given), the inhibition is 9%.
Consider `Cc1[nH]c(C)c(-c2ccc(C(=O)c3ccc(Cl)cc3)cc2)c(=O)c1Br`, for which the inhibition is 4%.
With `CCCNCc1ccc(-c2ccc(CN(CCOC)C(=O)c3ccccc3)cc2)nc1`, the inhibition was -7%.
For `CC(C)C(NC(=O)Cc1cccc2ccccc12)C(=O)Nc1cccc(C#N)c1` (stereo not given), the inhibition is 0%.
On to `COc1ccccc1CCNc1nc(C)cc(N[C@@H](CC(C)C)C(=O)Nc2ccccc2)n1`, for which the inhibition is -2%.
`CCC1(CC)CN(c2ccccc2)c2ccc(O)cc2S(=O)(=O)C1CC(C)C` (stereo not given): the inhibition is 2%.
As to `O=C(Nc1cc(C(F)(F)F)ccc1Cl)c1ccc(Cn2cc(Br)cn2)cc1`, the inhibition is -5%.
On to `COc1cccc(NC(=O)Nc2ccc(-c3oc(C(=O)NCC(c4ccccc4)N(C)C)cc3-c3ccncc3)cc2)c1` (stereo not given), for which the inhibition was 2%.
Take `CC(Cc1ccc(NC(=O)c2ccc(CNCc3ccccc3)cc2)cc1)N(CCc1cccc(Cl)c1)C(=O)OC(C)(C)C` (stereo not given): the inhibition was -2%.
Consider `NC(=NCCc1ccc(Cl)c(Cl)c1)c1ccc2ccccc2c1`, for which the inhibition is -3%.
On to `O=C(NC1CCCc2ccccc21)C1CCCN(C(=O)c2ccc(O)c(-c3ccc(Cl)c(Cl)c3)c2)C1` (stereo not given), for which the inhibition is -8%.
Turning to `CC(C)CNC(=O)c1cncc(-c2ccc(CNCCCc3ccccc3)cc2)c1`, the inhibition is -6%.
Then `O=C(/C=C/c1ccc(Cl)c(Cl)c1)NCCCCCN1CCC(NC(=S)Nc2ccc(F)cc2F)CC1`, with 1%.
Under `CN(C)C(C)(C)CN(Cc1ccc(-c2ccc(C(F)(F)F)cc2)cc1)C(=O)Cn1c(CCc2cccc(F)c2F)nc(=O)c2ccccc21` stands -3%; under `CCc1cccc2c(C#N)cn(CC(=O)Nc3ccc(OC)cc3)c12`, -3%.
Under `COc1ccc2c(CCNc3nc(SC)ncc3C(=O)NCCc3ccc(F)cc3)c[nH]c2c1` stands -1%; under `COc1ccc(C(=O)[C@H]2C[C@@H]2CN(C)CCC(O)c2ccc(Cl)c(Cl)c2)cc1` (stereo not given in full), -8%; under `Cc1nc(N)nc(N)c1-c1ccc(Br)cc1`, 3%.
For `COc1cc(Cc2cnc(N)nc2N)ccc1OCC(=O)Nc1ccc(C)cc1`, the inhibition was -2%.
Under `O=C(/C=C/c1ccc(C(F)(F)F)cc1)NCCCCCN1CCN(C(=O)Nc2ccc(F)c(Cl)c2)CC1` stands -2%; under `O=C(NCc1cccc(OC(F)(F)F)c1)c1cnc2c(c1)nc(-c1cnc(-c3ccccc3)[nH]1)n2CCc1cnc[nH]1`, -10%; under `Cc1cccc2[nH]c(-c3ccc(-c4ccc(CN5CCN(CCN6CCOCC6)CC5)cc4)cc3)nc12`, -1%.
As for `Cc1nc(NCCCn2ccnc2)cc(-c2cncc(-c3ccc(OC(F)(F)F)cc3)c2)n1`, the inhibition is 2%.
As to `Oc1ccc2[nH]cc(C3CCN(CCC(c4ccccc4)c4ccccc4)CC3)c2c1`, the inhibition is -3%.
For the compound `COc1ccc2nccc(N3CCC(NCCNCc4ccc5c(n4)NC(=O)CS5)C3)c2n1` (stereo not given), the inhibition is -4%.
For `COc1cc(C)nc2ccc(NC(=O)c3ccc(C(=O)Nc4ccc5nc(C)cc(OC)c5c4)cc3)cc12`, the inhibition is -5%.
As to `Cn1nc(-c2cccc(CN[C@@H]3CCc4ccc(O)cc43)c2)c2cnc(NC3CCCC3)nc21`, the inhibition is -2%.
On to `Oc1ccc(CCNc2nc(NCCCOc3ccccc3-c3cccnc3)nc(N3CCNCC3)n2)cc1`, for which the inhibition is 0%.
Turning to `CC(C)N1CCN(C(CN2CCN(CCCOc3cccc4ccccc34)CC2)c2ccc(F)cc2)CC1` (stereo not given), the inhibition was 4%.
For the compound `O=C(Nc1cccc([N+](=O)[O-])c1)Nc1ccc(Cl)c(C(F)(F)F)c1`, the inhibition is 6%.
For the compound `NC1CCN(c2nc(NCCCc3ccc(O)cc3)nc(NCc3ccccc3-c3ccc(C(F)(F)F)cc3)n2)CC1`, the inhibition was 1%.
On to `CCc1ccc(-c2nc3cc(NC(=O)c4cc([N+](=O)[O-])cc([N+](=O)[O-])c4)ccc3o2)cc1`, for which the inhibition is 2%.
Then `FC(F)(F)c1ccc2nc(-c3ccc(-c4ccc(CNCc5cnn(-c6ccccc6)n5)cc4)cc3)[nH]c2c1`, with -1%; and `Cc1ccc(C(=O)Nc2ccc(Nc3ccnc4cc(-c5ccccn5)ccc34)cc2O)cc1`, with 2%; and `COc1ccc(-c2ccc(NC(=O)c3ccc(C#N)cc3)cc2)cc1CN(C)CCN(C)C`, with 2%.
Consider `COc1cccc(-c2ccc3c(-c4ccc(F)cc4)cnc(N)c3c2)c1`, for which the inhibition was -2%.
Then `COc1ccc(CNC(=O)NC2CCN(c3ccnc(Nc4ccc(F)cc4)n3)CC2)cc1`, with -6%; and `O=C(NCCc1ccccc1)N(Cc1ccc(-c2cccc(CN3CCNCC3)c2)cc1)C1CCN(Cc2ccccc2)CC1`, with -1%.
